About 530 (0.24%) of roughly 220,000 compounds were called active. Cut-off read from the data, not from the text of the source: active = inhibition above about 13%; inconclusive = no clear call, values can overlap the other calls; inactive = below that. What follows is part of a selection rich in actives, with near analogues and random picks from the rest. Results with a measured potency or affinity are listed apart.
What follows are compounds tested against Bifunctional protein GlmU (Mycobacterium tuberculosis (strain ATCC 25618 / H37Rv)) (UniProt P9WMN3) (assay: inhibition of mycobacterial GlmU enzyme – biochemical, glucosamine-1-phosphate acetyltransferase (AID 1376;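 note: 0% = complete reaction with vehicle and 100% = reaction without substrate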)). Settings: M. tuberculosis GlmU acetyltransferase enzyme assay; stronger effect = higher value;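 tested at 30 µM in the primary screen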.
Sequence of Bifunctional protein GlmU (Mycobacterium tuberculosis (strain ATCC 25618 / H37Rv)) (P9WMN3 whole entry, looked up): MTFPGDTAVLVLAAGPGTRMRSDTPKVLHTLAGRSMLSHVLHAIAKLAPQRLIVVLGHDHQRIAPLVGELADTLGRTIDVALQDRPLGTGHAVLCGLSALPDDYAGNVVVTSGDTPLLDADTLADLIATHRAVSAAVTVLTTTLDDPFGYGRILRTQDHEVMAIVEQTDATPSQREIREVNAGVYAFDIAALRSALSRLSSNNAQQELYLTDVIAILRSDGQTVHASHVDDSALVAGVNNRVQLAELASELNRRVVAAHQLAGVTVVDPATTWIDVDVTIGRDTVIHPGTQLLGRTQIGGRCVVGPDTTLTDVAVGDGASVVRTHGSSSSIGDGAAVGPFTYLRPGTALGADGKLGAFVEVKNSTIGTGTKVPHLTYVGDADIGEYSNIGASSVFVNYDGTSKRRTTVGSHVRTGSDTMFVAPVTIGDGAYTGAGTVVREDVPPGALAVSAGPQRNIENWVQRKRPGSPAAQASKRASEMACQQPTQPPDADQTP

| Structure (SMILES) | inhibition |
| --- | --- |
| S=c1nc(C2CCCCC2)[nH][nH]1 | 14% (active) |
| COc1ccc(/C=C2\CCc3c2nc2ccccc2c3C(=O)O)cc1OC | -1.01% (inactive) |
| O=C1/C(=C\c2ccc(-c3ccccc3Cl)o2)SC(=S)N1CC1CCCO1 (configuration not stated) | 7.34% (inactive) |
| COc1ccc(N)c2c1C(=O)c1ccccc1C2=O | 11.8% (inactive) |
| CCn1c(NC(=O)c2ccc(COc3ccc(C)cc3[N+](=O)[O-])o2)nc2ccccc21 | 15.2% (active) |
| Cc1nc(NC(N)=S)sc1C(=O)Nc1ccccc1 | 14.8% (active) |
| O=c1c2ccccc2oc2ncccc12 | 3.79% (inactive) |
| COc1ccc(N2CCN(c3ccc(N)cc3C#N)CC2)cc1 | -1.62% (inactive) |
| COc1ccccc1N1CCN(CCN2C(=O)CC(=C3c4ccccc4-c4ccccc43)C2=O)CC1 | 4.68% (inactive) |
| CC(C)CCN1CCN(CC#Cc2ccccc2)CC1CCO (configuration not stated) | -6.43% (inactive) |
| Cc1nc(NC(=O)COc2ccccc2)sc1C(=O)Nc1ccccc1 | 6.13% (inactive) |
| Cn1ccnc1Sc1cc(NCCCO)c([N+](=O)[O-])c2nonc12 | 3.47% (inactive) |
| O=C(COC(=O)C12CC3CC(CC(C3)C1)C2)NCCc1ccccc1 | 5.26% (inactive) |
| CCCOc1ccc(C2NC(=O)NC2=O)cc1 (configuration not stated) | 1.13% (inactive) |
| CCOC(=O)N1CCC(NC(=O)c2cccn3c(=O)c4cc(Br)ccc4nc23)CC1 | 3.26% (inactive) |
| CC1(C)C(=O)OC(c2ccccc2)C2(CCCC2)C1=O (configuration not stated) | -6.73% (inactive) |
| COc1ccc(-c2nnc(SCC(=O)NCc3ccco3)n2C)cc1 | 3.67% (inactive) |
| CCCCN(CC)CCNC(=O)c1cn(-c2ccc(Cl)cc2)c(=O)c2ccccc12 | -2.06% (inactive) |
| O=C(NCc1ccccc1)c1ccc2c(=O)[nH]c3c(C(=O)NCC4CCCO4)sc(=S)n3c2c1 (configuration not stated) | 4.19% (inactive) |
| CCOc1ccccc1NC=C1C(=O)OC2(CCCCC2)OC1=O | -1.31% (inactive) |
| Cc1cc(-c2ccccc2C(=O)NCc2ccccc2)on1 | 2.22% (inactive) |

| Structure (SMILES) | inhibition |
| --- | --- |
| COc1ccc(S(=O)(=O)N2CCCN(S(=O)(=O)c3ccc(OC)cc3C)CC2)c(C)c1 | 4.67% (inactive) |
| Cc1ccc(C)n1-c1ccc(C(=O)O)cc1 | 11.1% (inactive) |
| NS(=O)(=O)c1cccc(NC(=O)CN2CCc3ccccc32)c1 | -0.92% (inactive) |
| CSc1nnc([C@@H]2CCCN2C(=O)OC(C)(C)C)o1 | 6.66% (inactive) |
| O=C(Cc1ccccc1[N+](=O)[O-])Nc1ccc2c(c1)OCO2 | 0.87% (inactive) |
| Cc1ccc(S(=O)(=O)N2CC(O)CC2C(=O)OCc2nc3sc(C)c(C)c3c(=O)[nH]2)cc1 (configuration not stated) | 1.13% (inactive) |
| O=C(/C=C/c1ccco1)Nc1ccccc1C(=O)Nc1cccc(C(=O)O)c1 | 3.1% (inactive) |
| O=C1N/C(=C/c2cccn2-c2ccc(F)cc2)C(=O)N1Cc1ccccc1 | -0.61% (inactive) |
| O=C(NCC1(N2CCCCC2)CCCCC1)c1ccc(S(=O)(=O)N2CCCC2)cc1 | 7.41% (inactive) |
| O=C(c1cccc(Cl)c1)N1CCN(Cc2c[nH]c3ccccc23)CC1 | 7.63% (inactive) |
| CC(C)(C)c1csc(SCC(=O)Nc2ccc(Cl)cn2)n1 | 5.51% (inactive) |
| Cc1cc(O)c2c(c1)C(=O)c1cc(O)cc(O)c1C2=O | -2.62% (inactive) |
| N#C/C(=C/c1cccn1-c1cccc(C(=O)O)c1)c1ccc(F)cc1 | 2.91% (inactive) |
| Cc1ccc(NC(=O)CN2C(=O)S/C(=C\c3cccn3-c3cccc(C(=O)O)c3)C2=O)cc1C | 6.74% (inactive) |
| COc1nccnc1NS(=O)(=O)c1ccc(NC(=S)NC(=O)/C=C/c2ccc(F)cc2)cc1 | 10.5% (inactive) |
| COc1ccc(C(=O)NC(=S)NC(C)(C)C)cc1Br | -2.26% (inactive) |
| O=c1cc(O)c2c(=O)n(-c3ccccc3)c3c(c2o1)CCCCCC3 | 0.45% (inactive) |
| N/C(=N\S(=O)(=O)c1cc(C(F)(F)F)cc(C(F)(F)F)c1)c1cccs1 | 13.9% (active) |
| Cc1occc1-c1n[nH]c(=S)n1-c1ccccc1 | 12.8% (active) |
| Cc1cc(C)n(-c2ccc(C(=O)OCC(=O)Nc3ccc(S(=O)(=O)N4CCCCC4)cc3)cc2)n1 | 0.24% (inactive) |
| O=C(Nc1ccccc1Br)C1CCN(C(=O)Cc2ccccc2)CC1 | -6.58% (inactive) |

| Structure (SMILES) | inhibition |
| --- | --- |
| COc1ccc(F)cc1S(=O)(=O)Nc1ccc2c(c1)OCCO2 | 2.41% (inactive) |
| C/C(=N\NC(=O)c1nn(C)c(C)c1Br)c1cccc(NC(=O)c2ccc(F)cc2)c1 | -3.49% (inactive) |
| Cc1nnc(SCC(=O)Nc2cc(-c3cc(C)c(C)cc3C)nn2-c2ccccc2)s1 | -5.02% (inactive) |
| O=C1c2cccc([N+](=O)[O-])c2C(=O)N1c1ccccc1 | 1.03% (inactive) |
| CN1C(=O)NC(=O)/C(=C/c2ccc([N+](=O)[O-])s2)C1=O | -1.9% (inactive) |
| NNC(=O)c1cc2sccc2s1 | 14% (active) |
| COc1ccc2c(c1)CCc1c(C(=O)N3CCCCCC3)noc1-2 | 0.33% (inactive) |
| Cn1c(SCC(=O)O)nnc1-c1ccc2ncccc2c1 | -1.41% (inactive) |
| O=C/C(=C\Nc1ccccn1)c1nc2ccccc2o1 | 13.3% (active) |
| COc1ccc(-c2nnc3ccc(SCC(=O)NCc4ccco4)nn23)cc1 | -0.33% (inactive) |
| c1cnc2ccc(C(c3nnnn3C3CCCCC3)N3CCN4CCCC4C3)cc2c1 (configuration not stated) | -1.69% (inactive) |
| CCn1c(=O)c2c(nc3n2CCN3c2ccccc2)n(C)c1=O | -6.14% (inactive) |
| COC(=O)c1ccc(OCCOc2ccccc2)cc1 | 14.7% (active) |
| COc1cc(C=C2C(=O)c3ccccc3C2=O)ccc1O | 10.6% (inactive) |
| O=C1C(Cl)=C(Nc2ccc(F)cc2)C(=O)N1CCc1ccccc1 | -4.15% (inactive) |
| Cc1cccc(-c2nc3c(c(SCC(N)=O)n2)CCCC3)c1 | 14.5% (active) |
| Oc1ccc(O)c(Cc2nc3ccccc3[nH]2)c1 | 14.4% (active) |
| O=C(O)C(c1ccccc1)c1ccccc1 | 4.26% (inactive) |
| CC1Oc2ccccc2C=C1/C=N/Nc1ccc(C(=O)O)cc1 (configuration not stated) | 4.4% (inactive) |
| O=C(OCC(=O)N1CCN(C(=O)c2ccco2)CC1)c1ccccc1C(=O)c1ccccc1 | 0.58% (inactive) |
